# Source: paper PMC5836133, “The intracellular immune receptor Rx1 regulates the DNA-binding activity of a Golden2-like transcription factor”
# Whole data set: some 16,000 sequences, median “e-score” near -0.044, cut for the highest 2% near 0.38. Many of the other results were omitted from the sample, so the highest values are more common in it than they were.
# Molecular target: T1, GST-NbGlk1(82-244) (Nicotiana benthamiana)
# T1 chain: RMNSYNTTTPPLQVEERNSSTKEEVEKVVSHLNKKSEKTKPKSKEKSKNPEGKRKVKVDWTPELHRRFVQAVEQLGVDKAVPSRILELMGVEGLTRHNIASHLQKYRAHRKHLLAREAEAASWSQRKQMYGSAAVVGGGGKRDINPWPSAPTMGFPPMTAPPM
# Test: protein-binding microarray; NbGlk1 is a Golden2-like transcription factor of Nicotiana benthamiana; high values mean tight binding
# Settings: protein: recombinant; tags: GST (pTH6838); dsDNA, one strand shown
row,Sequence,binding signal [E-score]
1,ATACAATC,0.274 ± 0.01
2,ATCTCTCG,0.231 ± 0.0608
3,ATCTCTAC,0.297 ± 0.0234
4,AAATTCTG,0.235 ± 0.065
5,AAATCGCA,0.3786 ± 0.00224
6,AATCTGGA,0.452 ± 0.00746
7,AATCTTGG,0.386 ± 0.0186
8,AAATCTTA,0.44 ± 0.0386
9,AATCCATC,0.367 ± 0.0565
10,AAATAAAG,0.202 ± 0.0801
11,AAAAATCT,0.4495 ± 0.00385
12,ATTCTGTC,0.335 ± 0.0209
13,ATATCTAG,0.392 ± 0.0205
14,AATCGCGC,0.311 ± 0.0585
15,ATATCCGG,0.436 ± 0.0135
16,AATAATAT,0.259 ± 0.0722
17,ATCTATCA,0.276 ± 0.0314
18,AAATTTCC,0.305 ± 0.0382
19,AATCCACT,0.364 ± 0.0439
20,AAATCTGT,0.446 ± 0.00579
21,AACGATTC,0.214 ± 0.0649
22,ACGAGATC,0.41 ± 0.00651

row,Sequence,binding signal [E-score]
1,AAGAAATC,0.443 ± 0.00563
2,ATATAGAA,0.254 ± 0.0436
3,ATTGCGTC,0.2709 ± 0.000439
4,AAATCGGG,0.354 ± 0.0193
5,ATGATATG,0.251 ± 0.0218
6,CAATCTAC,0.341 ± 0.0196
7,ATATTTTA,0.311 ± 0.0242
8,AATCAAAT,0.297 ± 0.0152
9,ATCCCACA,0.234 ± 0.0752
10,ACAATCTG,0.404 ± 0.0106
11,ATCTGATG,0.241 ± 0.0502
12,CAATCCCG,0.284 ± 0.05
13,AGGAATCA,0.32 ± 0.0361
14,AAGGAGAT,0.261 ± 0.0685
15,ATAATCCA,0.354 ± 0.0347
16,ATTGCGGA,0.359 ± 0.0313
17,ACGCGAAT,0.244 ± 0.0302
18,ATCCGCCA,0.254 ± 0.0406
19,ATATATCA,0.276 ± 0.0382
20,ATCGCACA,0.256 ± 0.0485
21,AATCCGGT,0.393 ± 0.0261
22,AGATTGTA,0.3324 ± 0.00276

row,Sequence,binding signal [E-score]
1,AATATCCC,0.339 ± 0.0252
2,AATATTCG,0.258 ± 0.049
3,ACAAAATC,0.4578 ± 0.00327
4,CAATCTGG,0.4139 ± 0.000981
5,AGATATAG,0.225 ± 0.0489
6,ATATTGTC,0.261 ± 0.0163
7,ATTTGTTA,0.237 ± 0.0814
8,ATATGAAG,0.207 ± 0.0492
9,ATCGCGTG,0.304 ± 0.0178
10,AGATATAA,0.208 ± 0.0225
11,ACAAGAGA,0.277 ± 0.0453
12,ATATGCAT,0.219 ± 0.0814
13,AAAACTTA,0.223 ± 0.0511
14,ATTTTCTC,0.316 ± 0.054
15,ATCCGGAT,0.422 ± 0.0228
16,AGCAAAAT,0.241 ± 0.0294
17,AAATCTGC,0.4558 ± 0.00312
18,ACGAATCC,0.361 ± 0.00735
19,AGATTTAA,0.269 ± 0.0136
20,AATCCAGA,0.349 ± 0.0199
21,ATATCTGG,0.401 ± 0.00925
22,ATCTCTGG,0.205 ± 0.0181

row,Sequence,binding signal [E-score]
1,ATATTTCG,0.347 ± 0.00521
2,ATTTATTG,0.216 ± 0.0481
3,ATCTCAAG,0.256 ± 0.0583
4,AGATTTTG,0.4649 ± 0.003
5,ATCTCACA,0.289 ± 0.0836
6,CAATCCGC,0.305 ± 0.107
7,CAATCTGC,0.305 ± 0.0551
8,AGAGGAAT,0.21 ± 0.0368
9,AATTCTAT,0.22 ± 0.114
10,AAATCTCA,0.444 ± 0.0165
11,AATCCGAC,0.375 ± 0.0477
12,AGGGATTC,0.359 ± 0.0107
13,AGATATCG,0.462 ± 0.00283
14,ATCTAGAT,0.398 ± 0.0867
15,AGATTTGG,0.394 ± 0.0453
16,AATCTTAG,0.393 ± 0.0231
17,AAGGATTA,0.278 ± 0.0334
18,ATAATCTC,0.346 ± 0.064
19,AAGGGAAT,0.259 ± 0.00401
20,AGATCCCA,0.219 ± 0.0112
